The results in this text go back to PubChem BioAssay (Tox21).

Each structure is given as a SMILES string. Inconclusive results are not listed. Entries that show only a call come without a potency. Unmarked numbers belong to inactive results. The source made the active and inactive calls. Calls come from the whole dose curve.

This experiment in a line: qHTS assay to identify small molecule agonists of the hypoxia (HIF-1) signaling pathway - cell viability counter screen (AID 1224844). Note: nearly all actives have a fitted effect of over 50% in size. As to conditions: HRE-bla ME-180 viability, CellTiter-Glo luminescence, 17 h; series mostly up to 76.8 µM; activity change, negative = cytotoxicity: at the top concentration. From the text:
National Center for Advancing Translational Sciences [NCATS]
NIH Chemical Genomics Center [NCGC]
U.S. Environmental Protection Agency [EPA]
National Institutes of Environmental Health Sciences [NIEHS]
National Toxicology Program [NTP]
U.S. Food and Drug Administration [FDA]
Hypoxia-inducible factor-1 (HIF-1) is the major hypoxia-regulated transcription factor that controls cellular responses to low oxygen concentration. HIF-1 is composed of two subunits: hypoxia responsive HIF-1-alpha and constitutively expressed HIF-1-beta, which is also known as aryl hydrocarbon receptor nuclear translocator. During hypoxic conditions, HIF-1-alpha heterodimerizes with HIF-1-beta and translocates into the nucleus where the HIF-1 complex binds to the hypoxia-response element (HRE) and activates expression of target genes such as VEGF (vascular endothelial growth factor). The HIF-1 pathway is essential to normal growth and development, and is involved in the pathophysiology of cancer, inflammation, and ischemia.
Using a beta-lactamase reporter-gene under control of the hypoxia response element, a cell-based assay [CellSensor(TM) HRE-bla ME-180 from Life Technologies, Carlsbad, CA] was used to measure hypoxia-induced signaling. Tox21 10K library compounds were measured for their ability to induce the reporter gene activity. The cytotoxicity of the Tox21 compound library against HRE-bla ME-180 cell line was tested in parallel by measuring cell viability using CellTiter-Glo assay (Promega, Madison, WI) in the same assay wells.
Tox21 Assay Protocol Summary:
HRE-bla ME-180 cells were dispensed at 2,000 cells per well in 6 uL of assay medium containing 0.5% dialyzed FBS into black wall/clear-bottom 1536-well plates using a Multidrop Combi (Thermo Scientific, Waltham, MA) dispenser. After the assay plates were incubated at 37C and 5% CO2 for 5 hrs, 23 nL of compounds dissolved in DMSO, positive controls or DMSO only was transferred to each well of the assay plate using a Pintool station (Kalypsys, San Diego, CA). The assay plates were incubated at 37C and 5% CO2 for 17 hrs. One uL of LiveBLAzerTM B/G FRET substrate (CCF4-AM) (Life Technologies) was added to each well using a Flying Reagent Dispenser (FRD, Aurora Discovery, San Diego, CA). After 2 hr incubation at room temperature, fluorescence intensity (405 nm excitation, 460 nm and 530 nm emissions) was measured using an Envision plate reader (PerkinElmer, Shelton, CT). For cytotoxicity, 4 ul/well of CellTiter-Glo reagent was added into the assay plates using an FRD. After 30 min incubation at room temperature, the luminescence intensity was measured using a ViewLux plate reader (PerkinElmer).
(In qHTS, concentration-response curves come from the screen itself.)
Take `CC(=O)CC(=O)Nc1ccccc1C`: the Potency result is “inactive”. Same read-out and setting: then `Cc1cccc(O)c1`, with “inactive”; and `CCC(O)OCCCOC` (stereo not given), with “inactive”. Consider `Oc1cccc2ccccc12`, for which the Potency entry was “inactive”. With `Cc1occc(=O)c1O`, the Potency entry is “inactive”. Still for that read-out and setting: then `CCCCCC/C(C=O)=C\c1ccccc1`, with “inactive”. As for `C=CCNC(N)=S`, the “activity change, negative = cytotoxicity” value was 2.94% [at 35.3 µM]. The same measure, in the same setting: with `CCCCCCCCC/C=C/CC1CC(=O)OC1=O` (stereo not given) the figure was -5.94%. As for `O=c1[nH]nnc2ccccc12`, the Potency entry was “inactive”. Still for that read-out and setting: with `COS(C)(=O)=O` the entry was “inactive”. Same read-out and setting: with `c1ccc2scnc2c1` the entry was “inactive”. `CN(C)CCOCCN(C)C`: the Potency entry was “inactive”. With `Nc1cc([N+](=O)[O-])ccc1O`, the Potency result was “inactive”.

On to `C[C@H]1C[C@@H]2[C@H]([C@@H](O)C[C@@]3(C)[C@H]2CC[C@]3(O)C(=O)CO)[C@@]2(C)C=CC(=O)C=C12`, for which the “activity change, negative = cytotoxicity” value was -10.5% [at 35.3 µM]. Turning to `O=C(O)c1ccc2c(c1)C(=O)OC2=O`, the Potency result was “inactive”. On the same count and under the same terms, with `O=C(O)c1cc(=O)c2c(OCC(O)COc3cccc4oc(C(=O)O)cc(=O)c34)cccc2o1` the entry was “inactive”; with `O=S1(=O)CC=CC1`, “inactive”; with `O=c1[nH]c(=O)n([C@H]2C[C@H](O)[C@@H](CO)O2)cc1Br`, “inactive”. The same measure, in the same setting: with `CC(C)(C)[C@@H](O)[C@@H](Cc1ccc(Cl)cc1)n1cncn1` the entry was “inactive”; with `C[Si](O[Si](C)(C)C)O[Si](C)(C)C`, “inactive”; with `CC(=O)OCC(=O)[C@@]12N=C(C)O[C@@H]1C[C@H]1[C@@H]3CCC4=CC(=O)C=C[C@]4(C)[C@H]3[C@@H](O)C[C@@]12C`, “inactive”. On the same count and under the same terms, then `CC(C)(N)CO`, with “inactive”; and `CC(O)COCC(C)O` (stereo not given), with “inactive”; and `c1ccc(OCCOc2ccccc2)cc1`, with “inactive”. For the compound `O=C(CC(C(=O)OC1CCCCC1)S(=O)(=O)O)OC1CCCCC1` (stereo not given), the Potency entry is “inactive”. On to `CCCCCC(N)=O`, for which the Potency entry is “inactive”. Take `O=C(OCCOCCOC(=O)c1ccccc1)c1ccccc1`: the Potency entry is “inactive”. On the same count and under the same terms, with `COc1ccc(Cl)cc1C(=O)NCCc1ccc(S(=O)(=O)NC(=O)NC2CCCCC2)cc1` the entry was “inactive”.

Regarding `CCCCCCCCCCCCS`, the “activity change, negative = cytotoxicity” value was -5.76%. With `O=C(O)c1ccc(C(=O)O)cc1`, the Potency result is “inactive”.

As to `CC[C@H](C)C(=O)O[C@H]1C[C@@H](C)C=C2C=C[C@H](C)[C@H](CC[C@@H]3C[C@@H](O)CC(=O)O3)[C@H]21`, the “activity change, negative = cytotoxicity” value is -18.1% [at 35.3 µM]. For the compound `CCC(O)OC(O)CC` (stereo not given), the Potency result was “inactive”.

For the compound `C=C(C)C(=O)Nc1ccc(Cl)c(Cl)c1`, the “activity change, negative = cytotoxicity” value is 5.7%. `OCCOCCN1CCN(C2=Nc3ccccc3Sc3ccccc32)CC1`: the Potency entry was “inactive”.

Consider `O=[N+]([O-])c1ccc(/C=C/c2ccc([N+](=O)[O-])cc2S(=O)(=O)O)c(S(=O)(=O)O)c1`, for which the Potency result is “inactive”. Still for that read-out and setting: with `c1c[nH]cn1` the entry was “inactive”; with `CCOC(=O)NNc1nncc2ccccc12`, “inactive”; with `CN(C)CCC(c1ccccc1)c1ccccn1` (stereo not given), “inactive”. The same measure, in the same setting: with `CCCCC(CC)COC(=O)CS` (stereo not given) the entry was “inactive”. For the compound `O=S(=O)(O)c1ccc2ccccc2c1`, the “activity change, negative = cytotoxicity” value was 1.01%.
